Results as given in PubChem BioAssay (NCI).
The panel holds about 83,000 compounds, 20% with a hit somewhere; the sample as a whole holds those more often.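 For each line, cells grew in 96-well plates with the test compound present at a single concentration for 48 hours.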 Unmarked numbers belong to inactive results. Calls of active or inactive are those of the source. The calls were made as follows: active = growth percent below 10; inactive = the rest.

Columns and labels:
Assay in all cases: NCI-60 one-dose screen, 48 h (100 = growth as untreated, 0 = no growth, -100 = all killed)
Conditions in all cases: 10 µM unless noted
SR leukemia = system: SR leukemia
RPMI-8226 leukemia = system: RPMI-8226 leukemia
OVCAR-8 ovarian = system: OVCAR-8 ovarian
OVCAR-5 ovarian = system: OVCAR-5 ovarian
OVCAR-4 ovarian = system: OVCAR-4 ovarian
SK-OV-3 ovarian = system: SK-OV-3 ovarian
IGROV1 ovarian = system: IGROV1 ovarian
OVCAR-3 ovarian = system: OVCAR-3 ovarian
HS 578T breast = system: HS 578T breast
NCI/ADR-RES ovarian = system: NCI/ADR-RES ovarian
T-47D breast = system: T-47D breast
BT-549 breast = system: BT-549 breast
MDA-MB-435 melanoma = system: MDA-MB-435 melanoma
SW-620 colon = system: SW-620 colon
MCF7 breast = system: MCF7 breast
HCT-116 colon = system: HCT-116 colon
HCC-2998 colon = system: HCC-2998 colon
KM12 colon = system: KM12 colon

SMILES | growth (SR leukemia) | growth (RPMI-8226 leukemia) | growth (OVCAR-8 ovarian) | growth (OVCAR-5 ovarian) | growth (OVCAR-4 ovarian) | growth (SK-OV-3 ovarian) | growth (IGROV1 ovarian) | growth (OVCAR-3 ovarian) | growth (HS 578T breast) | growth (NCI/ADR-RES ovarian) | growth (T-47D breast) | growth (BT-549 breast) | growth (MDA-MB-435 melanoma) | growth (SW-620 colon) | growth (MCF7 breast) | growth (HCT-116 colon) | growth (HCC-2998 colon) | growth (KM12 colon)
Nc1nc2c(c3ncccc13)C(c1cccc(Br)c1)Cc1ncccc1-2 (stereo unspecified) | 2.96% (active) | 34% | 26.6% | 50.6% | 58% | 16.5% | 42% | -8.61% (active) | 37.2% | 11.4% | 29.3% | 24.8% | 1.43% (active) | 29.1% | 16.5% | 11.5% | 25.4% | 18.4%
O=C1Nc2ccccc2/C1=C/C(=N/c1nnc(-c2ccccc2)s1)c1ccccc1 | -23% (active) | -17.5% (active) | 36.8% | 78.9% | 59.2% | 87.3% | 19.7% | -20.2% (active) | 106% | 46.2% | 73.7% | 66.4% | 51.6% | -5.52% (active) | 36.9% | -51.9% (active) | 104% | 87.7%
COc1ccc(S(=O)(=O)NCCNc2nccc(-c3c(-c4cccc(N)c4)nc4sccn34)n2)cc1 | 107% | 96% | 98.2% | 121% | 82.4% | 108% | 98% | 100% | 97.9% | 101% | 75.9% | 82.8% | 103% | 113% | 90.8% | 98% | 122% | 64.6%
CC#Cc1nc2ccccc2c(=O)[nH]1 | 39.4% | 2.5% (active) | 42% | 76.4% | 18.4% | 112% | 14% | 4.22% (active) | 58.7% | 55% | 67.3% | 20.4% | 25.6% | 40.8% | 23.5% | 41.1% | 13.7% | 41.1%
COc1ccc2c(c1)C(=O)/C(=C/c1cccc(OCC(=O)Nc3nc4c(s3)CCCC4)c1)O2 | -17.2% (active) | -6.7% (active) | 10.4% | -13.6% (active) | 8.81% (active) | 119% | -47.4% (active) | -68.6% (active) | -16.2% (active) | 10.4% | 47.1% | -65.4% (active) | 27.3% | -61.6% (active) | 21.9% | -25.7% (active) | -66.7% (active) | -68.3% (active)
C[C@@H]1CCC2=C(CCC[C@]2(C)C(=O)O)[C@@]1(C)CCc1ccoc1 | 97.6% | 92.9% | 94.2% | 112% | 109% | 99.1% | 99.8% | 101% | 88% | 98.7% | 94.9% | 117% | 107% | 98.8% | 96.7% | 96% | 87.6% | 97.7%
CCCCCCCCCCCCS(=O)CC(C)O (stereo unspecified) | 110% | 98.6% | 103% | 103% | 101% | 102% | 120% | 120% | 101% | 117% | 98.2% | 109% | 96.3% | 106% | 93.2% | 109% | 111% | 116%
CC/C=C\C[C@H](O)C/C=C1/C(=O)C=C[C@@H]1C/C=C\CCCC(N)=O | -27% (active) | 6.43% (active) | 11.6% | 29.8% | 56.4% | 10.9% | 10.4% | 3.26% (active) | 55.2% | 10.7% | 1.28% (active) | -12.6% (active) | 23.5% | 5.37% (active) | 7.66% (active) | -69% (active) | -73.6% (active) | -38.7% (active)
C=CC[N+]1(CCO)CCN=C1CCCCCCCCCCCCC (stereo unspecified) | -39.7% (active) | -39.5% (active) | -74.3% (active) | -94.9% (active) | -25.9% (active) | -48.6% (active) | -82% (active) | -84.4% (active) | -36.5% (active) | -62% (active) | -39.2% (active) | -10.2% (active) | -78.1% (active) | -72.3% (active) | -72.3% (active) | -95.1% (active) | -91.1% (active) | -83.2% (active)
COc1ccc(S(=O)(=O)NCCNc2nccc(-c3c(-c4cccc([N+](=O)[O-])c4)nc4sccn34)n2)cc1 | 78.4% | 74% | 83.7% | 126% | 63.1% | 102% | 67.3% | 88.3% | 91.1% | 82% | 44.4% | 72.1% | 77.9% | 128% | 61.3% | 90% | 128% | 44.8%
Cc1ccc2c(c1)O/C(=C\c1cccc(OCC(=O)c3ccccc3)c1)C2=O | 44.9% | 188% | 91.7% | 109% | 104% | 108% | 95.5% | 118% | 96.6% | 101% | 87.6% | 104% | 96.5% | 102% | 74.8% | 84.4% | 130% | 85.3%
CCN(CC)Cc1cc(Nc2c3ccccc3nc3cc(Cl)ccc23)ccc1O | -37.1% (active) | -21.1% (active) | -60.1% (active) | -15.3% (active) | -97.8% (active) | -2.76% (active) | 2.96% (active) | -92.2% (active) | -30.9% (active) | -38.5% (active) | -68.2% (active) | -58% (active) | -92.7% (active) | -41% (active) | -60.7% (active) | -43% (active) | -100% (active) | -30% (active)
Cc1ccc(/C=C2\Oc3cc(OCC(=O)c4ccc(Cl)cc4)ccc3C2=O)cc1 | 94.7% | 248% | 92.9% | 102% | 119% | 115% | 57.1% | 94.9% | 95.4% | 102% | 97.9% | 110% | 104% | 97.1% | 119% | 89.5% | 92.6% | 104%
NC(CC(=O)O)C(=O)OCc1ccccc1 (stereo unspecified) | 107% | 98.7% | 101% | 101% | 89.6% | 82.9% | 105% | 110% | 101% | 101% | 83.8% | 108% | 86.3% | 107% | 104% | 96.9% | 104% | 106%
C[C@@]1(N2C(=O)OC[C@@H]2c2ccccc2)C(=O)N([C@H](CC(=O)N2CCC(N3CCCCC3)CC2)C(=O)NCc2cccc(C(F)(F)F)c2)[C@@H]1/C=C/c1ccccc1 | -38.4% (active) | 37.1% | 89.8% | 115% | 66.3% | 78.9% | 72.1% | 73.2% | 66.1% | 81.8% | 27.4% | 78.1% | 1% (active) | 58.5% | 25.3% | 44.9% | 47.3% | 55.9%
O=c1[nH]c(-c2ccccn2)nc2sc3c(c12)CCCCC3 | 27.3% | 40.2% | 36.1% | 72.1% | 23.6% | 53% | 45.1% | 40.3% | 81.7% | 15.1% | 33.8% | 70.1% | 55.7% | 29.5% | 32.9% | 24.7% | 68.7% | 39.4%
O=C(C[C@@H](C(=O)NCc1cccc(C(F)(F)F)c1)N1C(=O)[C@@H](N2C(=O)OC[C@@H]2c2ccccc2)[C@H]1/C=C/c1ccccc1)NC1CCN(Cc2ccccc2)CC1 | -23.3% (active) | -13.7% (active) | 83.7% | 104% | 66.1% | 81.1% | 75% | 65.6% | 73.3% | 69.8% | 50.8% | 74.2% | 66.8% | 59.8% | 7.27% (active) | 30.4% | 59.9% | 59.4%
